Results from PubChem BioAssay.
Activity calls are given as the source filed them. No rule for the calls is given here.

These compounds were tested against Pantothenate synthetase (Mycobacterium tuberculosis (strain ATCC 25618 / H37Rv)) (UniProt P9WIL5) (assay: Recombinant Mtb pantothenate synthetase (PanC) inhibitors, coupled enzyme, confirmatory (AID 375;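 also: 0% = full reaction with vehicle and 100% = no enzyme background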)). Details: coupled enzyme assay; at 10 µM, active compounds read high.
Pantothenate synthetase (Mycobacterium tuberculosis (strain ATCC 25618 / H37Rv)), sequence (P9WIL5 whole entry, looked up): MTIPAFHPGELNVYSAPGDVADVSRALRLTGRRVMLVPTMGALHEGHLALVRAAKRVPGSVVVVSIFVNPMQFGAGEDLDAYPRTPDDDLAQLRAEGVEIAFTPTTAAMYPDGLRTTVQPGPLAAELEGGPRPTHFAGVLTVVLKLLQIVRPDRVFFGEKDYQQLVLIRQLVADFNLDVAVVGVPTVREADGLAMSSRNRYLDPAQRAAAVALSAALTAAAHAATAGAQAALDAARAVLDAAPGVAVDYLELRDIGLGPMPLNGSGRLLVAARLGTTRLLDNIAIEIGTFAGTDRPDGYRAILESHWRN
Cc1cncn1CCc1nc2c3ccccc3nc(=S)n2[nH]1 was tested, and the inhibition was 7% (inactive).
With Cc1ccccc1NC(=O)C1CCCN(S(=O)(=O)c2cnc[nH]2)C1 (stereo not given) the inhibition was 2% (inactive).
With COc1cc2c(cc1OC)-c1cc(OCc3cccnc3)nc(=O)n1CC2 the inhibition was 12% (inactive).
In the case of CCOCCCNCC(=O)N1CCN(S(=O)(=O)c2ccc(C)cc2)CC1, the inhibition is reported as 0% (inactive).
In the case of COc1ccccc1NC(=O)NC(N)=O, the inhibition is reported as 0% (inactive).
With CC(c1ccccc1)n1cnc2ccccc21 (stereo not given) the inhibition was 0% (inactive).
With CCOc1ccc(CSC(CC(=O)O)C(=O)O)cc1 (stereo not given) the inhibition was 6% (inactive).
With CC(=O)Nc1c(I)c(NC(C)=O)c(I)c(C(=O)O)c1I the inhibition was 1% (inactive).
With O=S(=O)(NC1=NCCC1)c1cccs1 the inhibition was 0% (inactive).
With COCCNC(=O)c1ccc2c(c1)nc(C)n2-c1cccc(F)c1 the inhibition was 9% (inactive).
COc1cccc(CNC(=O)C2CCN(c3cnccn3)CC2)c1 was tested, and the inhibition was 0% (inactive).
For C=CCn1c(=O)c(C(=O)Nc2ccccc2C(=O)OCC)c(O)c2ccccc21, the inhibition was 0% (inactive).
With C/C(Cl)=C/Cn1c(SCc2ccc(Cl)cc2)nc2c1c(=O)[nH]c(=O)n2C the inhibition was 0% (inactive).
For O=C(NCC1COc2ccccc2O1)C1CCCN(S(=O)(=O)c2cnc[nH]2)C1 (stereo not given), the inhibition was 0% (inactive).
For O=C(O)/C=C/c1ccc(O)c(O)c1, the inhibition was 1% (inactive).
For COc1ccccc1N1C(=O)c2ccccc2NC1c1ccncc1 (stereo not given), the inhibition was 3% (inactive).
In the case of O=C(c1ccc2c(c1)OCCO2)C1CCN(C(=O)c2ccc(F)cc2)CC1, the inhibition is reported as 0% (inactive).
In the case of CC(C)(C)SCCNC(=O)COc1ccccc1, the inhibition is reported as 3% (inactive).
With CCC(=O)Nc1cc(Cl)ccc1N1CCN(C(=O)CC)CC1 the inhibition was 0% (inactive).
Cc1cccc(N2CCN(S(=O)(=O)c3ccc4c(c3)CCC(=O)N4)CC2C)c1 (stereo not given) was tested, and the inhibition was 6% (inactive).
O=c1[nH]c(SCc2ccccc2Cl)nc2c1CCCC2 was tested, and the inhibition was 0% (inactive).
With Cc1nn(Cc2ccc(C(=O)NC3CCCCC3)o2)c(C)c1Br the inhibition was 2% (inactive).
For CCC(=O)Nc1cc2nn(-c3ccccc3)nc2cc1Cl, the inhibition was 0% (inactive).
With Cc1ccc(-c2csc3nnc(SCC(=O)NCc4ccco4)n23)cc1 the inhibition was 2% (inactive).
COc1ccc2[nH]c(C)c(CCN3C(=O)OC(C)(C)C3(C)O)c2c1 (stereo not given) was tested, and the inhibition was 0% (inactive).
For COc1ccc2c(CC(=O)Nc3ccc(OC)c(NS(=O)(=O)c4ccc(F)cc4)c3)coc2c1, the inhibition was 1% (inactive).
With CCOc1ccccc1C1CC(=O)NC(SCC)=C1C#N (stereo not given) the inhibition was 0% (inactive).
Cc1ccc(/C(O)=C2\C(=O)C(=O)N(CCCN(C)C)C2c2ccccn2)cc1 (stereo not given) was tested, and the inhibition was 1% (inactive).
O=C(COc1ccccc1)N1CCN(c2ncnc3c2cnn3-c2ccccc2)CC1 was tested, and the inhibition was 0% (inactive).
With CCCn1c(=N)n(CCOc2ccc(OC)cc2)c2ccccc21 the inhibition was 0% (inactive).
Cn1c(C(=O)OC(C(=O)NC2CCCC2)c2cccnc2)cc2sccc21 (stereo not given) was tested, and the inhibition was 0% (inactive).
COCC(=O)N(Cc1ccccc1)c1ccccn1 was tested, and the inhibition was 4% (inactive).
COc1ccccc1CC1(C)NC(=O)N(CC(=O)Nc2cc(C)on2)C1=O (stereo not given) was tested, and the inhibition was 1% (inactive).
For CC(C(=O)Oc1ccc2c(c1)OCO2)N1C(=O)c2ccccc2C1=O (stereo not given), the inhibition was 5% (inactive).
With CC(NC(=O)c1noc2c1CCCCC2)c1ccccc1 (stereo not given) the inhibition was 0% (inactive).
With Cn1c(=O)c2c(nc(CN3CCc4ccccc4C3)n2Cc2cccc(Cl)c2)n(C)c1=O the inhibition was 0% (inactive).
With CN(Cc1ccccc1)Cc1nc2c([nH]1)c(=O)[nH]c(=O)n2C the inhibition was 7% (inactive).
For O=C(Nc1ccc(N2CCOCC2)cc1)C1CC1, the inhibition was 0% (inactive).
For CCOC(=O)C1=C(CN2CCOCC2)NC(=O)NC1c1cc(C)ccc1C (stereo not given), the inhibition was 2% (inactive).
For Oc1c(I)cc(I)c2cccnc12, the inhibition was 2% (inactive).
